Experimental data taken from PubChem BioAssay (NCATS).
Records with an inconclusive call do not appear. Activity calls are given as the source filed them. Calls come from the whole dose curve; as a rule, active = well fitted inhibition curve with a large enough effect; inconclusive = small, poorly fitted or top-dose-only effect; inactive = no such curve, though single readings can be large or run the other way.

biological target: Cytochrome P450 3A4 (Homo sapiens) (UniProt P08684); assay: qHTS Assay for Inhibitors and Substrates of Cytochrome P450 3A4 (AID 884); details: recombinant CYP3A4, Luciferin-PPXE luminescence; series mostly up to 57.1 µM; note: nearly all actives have a fitted effect of over 50% in size
Sequence (P08684 whole entry, looked up): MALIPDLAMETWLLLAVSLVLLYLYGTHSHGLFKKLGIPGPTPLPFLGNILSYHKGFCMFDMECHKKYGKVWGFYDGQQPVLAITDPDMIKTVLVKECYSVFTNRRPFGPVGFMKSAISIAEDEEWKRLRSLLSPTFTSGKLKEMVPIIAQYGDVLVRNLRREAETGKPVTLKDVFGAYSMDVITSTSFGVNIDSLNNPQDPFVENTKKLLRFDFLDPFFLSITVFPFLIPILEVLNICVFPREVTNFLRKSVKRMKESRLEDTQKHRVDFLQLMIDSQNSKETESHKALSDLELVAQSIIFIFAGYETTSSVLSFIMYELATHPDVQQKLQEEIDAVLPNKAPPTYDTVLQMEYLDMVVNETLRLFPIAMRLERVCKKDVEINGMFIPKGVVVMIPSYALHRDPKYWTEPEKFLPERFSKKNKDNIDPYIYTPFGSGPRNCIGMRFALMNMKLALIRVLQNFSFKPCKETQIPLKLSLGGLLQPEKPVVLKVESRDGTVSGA
Outline: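 20 nM human CYP3A4 with 25 uM Luciferin-PPXE (at KM) in 200 mM KPO4, preincubated 10 min with compound; NADPH regeneration started a 60 min RT reaction. Luciferin detected by luminescence, normalized to 57 uM ketoconazole as full inhibition.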
Potency is the fitted concentration of half-maximal effect.

Potency, active:
COC(=O)[C@@]1(Cc2ccc(F)cc2)[C@H]2c3cc(C(=O)N4CCCC4)n(Cc4cccc5ccccc45)c3C[C@H]2CN1C(=O)c1ccccc1 2000 nM, COC(=O)[C@@]1(Cc2ccccc2)[C@H]2c3cc(C(=O)N4CCCC4)n(Cc4ccc(OC)c(OC)c4)c3C[C@H]2CN1C(=O)c1ccccc1 1260 nM, COC(=O)[C@@]1(Cc2ccc(F)cc2)[C@H]2c3cc(C(=O)N4CCCC4)n(Cc4ccc(OC(F)(F)F)cc4)c3C[C@H]2CN1C(=O)c1ccccc1 2510 nM, C[C@@H](C(=O)Nc1ccc2ccccc2c1)[C@H]1C[C@]1(C)[C@H](NC(=O)OCc1ccccc1)c1ccccc1 2510 nM, CCCc1cc2c(n1Cc1cc(F)cc(F)c1)C(C)C1CN(C(=O)c3ccccc3)C(C)(C(=O)OC)C21 (stereo not given) 3160 nM
